Inconclusive results are not listed. The source made the active and inactive calls. The call rests on the fitted dose curve; in most records, active means well fitted curve in the direction sought with a large enough effect; inconclusive means small, poorly fitted or top-dose-only effect, or another doubt; inactive means no such curve, though single readings can be large; an effect the other way counts as inactive or inconclusive.
Columns and labels:
[1] = qHTS of pediatric cancer cell lines to identify multiple opportunities for drug repurposing: Primary screen for U-2 OS cells (AID 1347096); settings: U-2 OS viability, CellTiter-Glo luminescence, 48 h; series mostly up to 46 µM; further: nearly all actives have a fitted effect of over 50% in size
Outline: (§1)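 Viability after 48 h compound treatment at 37C, 500-1,000 cells/well, read as ATP luminescence with CellTiter-Glo. Primary screens used 11-point (MIPE, 0.78 nM-46 µM) or 8-point (NPC, 0.59 nM-46 µM) final concentrations; follow-up screens used 11-point dilutions.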

[2] = qHTS of pediatric cancer cell lines to identify multiple opportunities for drug repurposing: Primary screen for NB1643 cells (AID 1347099); settings: NB1643 neuroblastoma viability, CellTiter-Glo luminescence, 48 h; series mostly up to 46 µM; further: nearly all actives have a fitted effect of over 50% in size; further: potency means the concentration at half of the fitted maximal effect
Outline: (§2)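 Readout: CellTiter-Glo luminescence, 48 h treatment. Controls DMSO (neutral) and bortezomib 2.3 µM final (positive). Potency and efficacy taken from primary-screen concentration-response curves.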

[3] = qHTS of pediatric cancer cell lines to identify multiple opportunities for drug repurposing: Primary screen for LAN-5 cells (AID 1347100); settings: LAN-5 neuroblastoma viability, CellTiter-Glo luminescence, 48 h; series mostly up to 46 µM; further: potency means the concentration at half of the fitted maximal effect
Outline: as §1

[4] = qHTS of pediatric cancer cell lines to identify multiple opportunities for drug repurposing: Primary screen for Rh18 cells (AID 1347102); settings: Rh18 rhabdomyosarcoma viability, CellTiter-Glo luminescence, 48 h; series mostly up to 46 µM; further: nearly all actives have a fitted effect of over 65% in size
Outline: as §1

[5] = qHTS of pediatric cancer cell lines to identify multiple opportunities for drug repurposing: Primary screen for OHS-50 cells (AID 1347103); settings: OHS-50 osteosarcoma viability, CellTiter-Glo luminescence, 48 h; series mostly up to 57.3 µM; further: nearly all actives have a fitted effect of over 40% in size; further: potency means the concentration at half of the fitted maximal effect
Outline: (§3)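 Cells (500-1,000/well) rested 5 h, then received compounds for 48 h; metabolically active cells were measured by CellTiter-Glo luminescence. Final concentrations spanned up to 46 µM (MIPE, 11-point) or 0.59 nM-46 µM (NPC, 8-point) in primary screens, 11-point in follow-ups.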

[6] = qHTS of pediatric cancer cell lines to identify multiple opportunities for drug repurposing: Primary screen for MG 63 (6-TG R) cells (AID 1347105); settings: MG 63 (6-TG R) viability, CellTiter-Glo, 48 h; series mostly up to 46 µM; further: nearly all actives have a fitted effect of over 50% in size; further: potency means the concentration at half of the fitted maximal effect
Outline: as §2

[7] = qHTS of pediatric cancer cell lines to identify multiple opportunities for drug repurposing: Primary screen for BT-12 cells (AID 1347101); settings: BT-12 viability, CellTiter-Glo luminescence, 48 h; series mostly up to 57.3 µM; further: nearly all actives have a fitted effect of over 25% in size; further: potency means the concentration at half of the fitted maximal effect
Outline: as §3

[8] = qHTS of pediatric cancer cell lines to identify multiple opportunities for drug repurposing: Primary screen for control Hh wild type fibroblast cells (AID 1347106); settings: Hh wild-type fibroblast viability, CellTiter-Glo luminescence, 48 h; series mostly up to 46 µM; further: nearly all actives have a fitted effect of over 55% in size; further: potency means the concentration at half of the fitted maximal effect
Outline: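 Cells (500-1,000/well) in growth media were settled 5 h at 37 degrees C, then given compounds for 48 h. Viability was read as CellTiter-Glo luminescence. Primary runs used MIPE at 11 points (0.78 nM-46 µM) and NPC at 8 points (0.59 nM-46 µM); follow-ups used 11 points.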

[9] = qHTS of pediatric cancer cell lines to identify multiple opportunities for drug repurposing: Primary screen for Rh30 cells (AID 1347107); settings: Rh30 rhabdomyosarcoma viability, CellTiter-Glo luminescence, 48 h; series mostly up to 46 µM; further: nearly all actives have a fitted effect of over 75% in size
Outline: as §1

[10] = qHTS of pediatric cancer cell lines to identify multiple opportunities for drug repurposing: Primary screen for Rh41 cells (AID 1347108); settings: Rh41 rhabdomyosarcoma viability, CellTiter-Glo luminescence, 48 h; series mostly up to 46 µM;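 further: luminescence drop marks cytotoxic hits; nearly all actives have a fitted effect of over 70% in size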
Outline: as §2

[11] = qHTS of pediatric cancer cell lines to identify multiple opportunities for drug repurposing: Primary screen for SK-N-SH cells (AID 1347098); settings: SK-N-SH viability, CellTiter-Glo luminescence, 48 h; series mostly up to 57 µM; further: nearly all actives have a fitted effect of over 65% in size; further: potency means the concentration at half of the fitted maximal effect
Outline: as §3

[12] = qHTS of pediatric cancer cell lines to identify multiple opportunities for drug repurposing: Primary screen for RD cells (AID 1347104); settings: RD rhabdomyosarcoma viability, CellTiter-Glo luminescence, 48 h; series mostly up to 46 µM; further: potency means the concentration at half of the fitted maximal effect; nearly all actives have a fitted effect of over 55% in size
Outline: as §2

[13] = qHTS of pediatric cancer cell lines to identify multiple opportunities for drug repurposing: Confirmatory screen for NB1643 cells (AID 1347109); settings: NB1643 neuroblastoma cell viability; series mostly up to 45.9 µM; further: potency means the concentration at half of the fitted maximal effect; nearly all actives have a fitted effect of over 45% in size
Outline: as §1

[14] = qHTS of pediatric cancer cell lines to identify multiple opportunities for drug repurposing: Confirmatory screen for A673 cells (AID 1347110); settings: A673 Ewing sarcoma cell viability; series mostly up to 45.9 µM; further: potency means the concentration at half of the fitted maximal effect; nearly all actives have a fitted effect of over 65% in size
Outline: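 Cells plated at 500-1,000/well were treated five hours later with multi-point dilutions up to 46 µM final. After two days, CellTiter-Glo was added and luminescence read.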

[15] = qHTS of pediatric cancer cell lines to identify multiple opportunities for drug repurposing: Confirmatory screen for SK-N-MC cells (AID 1347111); settings: SK-N-MC cell viability; series mostly up to 45.9 µM;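 further: potency means the concentration at half of the fitted maximal effect; cells exposed to compound for 48 h before the readout; nearly all actives have a fitted effect of over 70% in size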
Outline: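 SK-N-MC cells at 500-1,000 cells/well in growth media were pre-incubated 5 h, then exposed to compounds at 11-point dilutions for 48 h at 37 degrees C, 5% CO2. Viability was read as CellTiter-Glo luminescence.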

[16] = qHTS of pediatric cancer cell lines to identify multiple opportunities for drug repurposing: Confirmatory screen for BT-12 cells (AID 1347112); settings: BT-12 rhabdoid tumor cells, viability; series mostly up to 45.9 µM; further: potency means the concentration at half of the fitted maximal effect; nearly all actives have a fitted effect of over 55% in size
Outline: as §1

[17] = qHTS of pediatric cancer cell lines to identify multiple opportunities for drug repurposing: Confirmatory screen for DAOY cells (AID 1347114); settings: DAOY medulloblastoma cells viability, cytotoxicity qHTS; series mostly up to 45.9 µM; further: potency means the concentration at half of the fitted maximal effect; nearly all actives have a fitted effect of over 65% in size
Outline: (§4)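 Viability measured as metabolically active cells via CellTiter-Glo luminescence following 48 hours of compound exposure, 11-point dilutions in confirmatory testing. 500-1,000 cells/well plated 5 hours before dosing; controls were DMSO and 2.3 µM bortezomib.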

[18] = qHTS of pediatric cancer cell lines to identify multiple opportunities for drug repurposing: Confirmatory screen for NB-EBc1 cells (AID 1347115); settings: NB-EBc1 neuroblastoma cells, viability (cytotoxicity); series mostly up to 45.9 µM; further: potency means the concentration at half of the fitted maximal effect; nearly all actives have a fitted effect of over 45% in size
Outline: as §1

[19] = qHTS of pediatric cancer cell lines to identify multiple opportunities for drug repurposing: Confirmatory screen for SJ-GBM2 cells (AID 1347116); settings: SJ-GBM2 glioblastoma cells, viability; series mostly up to 45.9 µM; further: potency means the concentration at half of the fitted maximal effect; nearly all actives have a fitted effect of over 60% in size
Outline: as §4

[20] = qHTS of pediatric cancer cell lines to identify multiple opportunities for drug repurposing: Primary screen for Saos-2 cells (AID 1347097); settings: Saos-2 viability, CellTiter-Glo ATP luminescence, 48 h; series mostly up to 46 µM; further: nearly all actives have a fitted effect of over 40% in size; further: potency means the concentration at half of the fitted maximal effect
Outline: as §2

Measured: Potency

O=c1[nH]c(=O)n([C@H]2C[C@H](O)[C@@H](CO)O2)cc1F
inactive: [1] | [2] | [4] | [5] | [6]
active: [3] 1.33 µM

OC[C@H]1O[C@@H]2O[C@H]3[C@H](O)[C@@H](O)[C@@H](O[C@H]4[C@H](O)[C@@H](O)[C@@H](O[C@H]5[C@H](O)[C@@H](O)[C@@H](O[C@H]6[C@H](O)[C@@H](O)[C@@H](O[C@H]7[C@H](O)[C@@H](O)[C@@H](O[C@H]8[C@H](O)[C@@H](O)[C@@H](O[C@H]1[C@H](O)[C@H]2O)O[C@@H]8CO)O[C@@H]7CO)O[C@@H]6CO)O[C@@H]5CO)O[C@@H]4CO)O[C@@H]3CO
inactive: [1] | [2] | [3] | [7] | [5] | [6] | [8] | [9] | [10]

CC(C)=CCOc1ccc(/C=C/C(=O)c2ccc(OCC=C(C)C)cc2OCC(=O)O)cc1
active: [2] 23.7 µM | [6] 33.5 µM
inactive: [1] | [4] | [8] | [9] | [10]

C[C@H]1O[C@@H](O[C@H]2CC[C@@]3(C)[C@H](CC[C@@H]4[C@@H]3C[C@@H](O)[C@]3(C)[C@@H](C5=CC(=O)OC5)CC[C@]43O)C2)C[C@H](O)[C@@H]1O[C@H]1C[C@H](O)[C@H](O[C@H]2C[C@H](O)[C@H](O[C@@H]3O[C@H](CO)[C@@H](O)[C@H](O)[C@H]3O)[C@@H](C)O2)[C@@H](C)O1
active: [11] 0.386 µM | [2] 0.668 µM | [3] 0.237 µM | [7] 0.309 µM | [5] 0.219 µM | [12] 0.15 µM | [6] 0.0841 µM | [8] 0.075 µM | [13] 0.414 µM | [14] 0.737 µM | [15] 0.414 µM | [16] 0.293 µM | [17] 0.117 µM | [18] 0.369 µM | [19] 0.465 µM
inactive: [9]

O=C(Nc1ncc([N+](=O)[O-])s1)c1cccs1
inactive: [8]
active: [11] 24.4 µM | [2] 23.7 µM | [7] 12.3 µM | [5] 30.9 µM

C#C[C@]1(OC(C)=O)CC[C@H]2[C@@H]3CCC4=C/C(=N/O)CC[C@@H]4[C@H]3CC[C@@]21CC
active: [3] 23.7 µM | [12] 29.9 µM
inactive: [1] | [7] | [4] | [6] | [8] | [9]

CC[C@H](c1ccc(O)cc1)[C@@H](CC)c1ccc(O)cc1
active: [20] 23.7 µM | [11] 19.4 µM | [5] 27.6 µM | [6] 13.3 µM
inactive: [3] | [4] | [8] | [9] | [10]

CN1CCN(C2=Nc3cc(F)ccc3Cc3ccccc32)CC1
inactive: [3] | [8] | [9] | [10]

Cc1ccc2c(Br)cc(Br)c(O)c2n1
active: [2] 15 µM | [3] 11.9 µM | [5] 11 µM | [12] 10.6 µM | [6] 13.3 µM
inactive: [8]

CCCCNc1ccc(C(=O)OCCOCCOCCOCCOCCOCCOCCOCCOCCOC)cc1
inactive: [20] | [11] | [2] | [3] | [4] | [6] | [8] | [9] | [10]
